Experimental data: PubChem BioAssay (EPA / NIEHS)
“And” between values parts separate entries of the source, which are not always exact repeats. Equal values may be shown once. Records with an inconclusive call do not appear. The source made the active and inactive calls. The calls were made as follows, unless noted: active = hit-call score of the fitted dose curve at least 0.9, where 1 is the maximum; inconclusive = response in the unintended direction; inactive = score below 0.9.

Experiments:
[1] = TOX21_p53_BLA_p2_viability: Viability Assessment in the Tox21 HCT-116 p53 Agonism Beta-lactamase Assay, Phase 2 (AID 2283591);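 also: actives lower the ATP signal meaning cytotoxicity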
In short: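 HCT116 p53-bla cells, 4000/well, dosed after 5 h plating (217-fold dilution of DMSO stocks) and incubated 16 h at 37C. Viability taken as cellular ATP by CellTiter-Glo luminescence after 30 min RT; signal loss marks cytotoxicity.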

[2] = molecular target: Cellular tumor antigen p53 (Homo sapiens) (UniProt P04637); test: TOX21_p53_BLA_p2_ratio: Tox21 HCT-116 p53 Agonism Beta-lactamase Assay, Ratio, Phase 2 (AID 2283592)
Chain of Cellular tumor antigen p53 (Homo sapiens) (P04637 whole entry, looked up): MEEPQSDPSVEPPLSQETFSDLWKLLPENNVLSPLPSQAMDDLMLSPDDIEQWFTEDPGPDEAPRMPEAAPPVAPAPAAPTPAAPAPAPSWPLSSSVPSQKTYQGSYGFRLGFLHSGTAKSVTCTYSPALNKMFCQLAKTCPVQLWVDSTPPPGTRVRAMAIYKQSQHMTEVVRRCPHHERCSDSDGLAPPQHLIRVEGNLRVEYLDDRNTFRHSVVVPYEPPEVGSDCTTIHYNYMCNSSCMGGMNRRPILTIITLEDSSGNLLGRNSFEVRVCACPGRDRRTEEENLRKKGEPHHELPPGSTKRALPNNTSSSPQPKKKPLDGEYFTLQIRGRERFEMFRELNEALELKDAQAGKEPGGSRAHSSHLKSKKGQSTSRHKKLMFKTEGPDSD
In short: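 HCT-116 cells with p53-responsive beta-lactamase reporter, 4000 cells/well, preincubated 5 h, then compound in DMSO (217-fold dilution) for 16 h at 37C. CCF4-AM substrate 2 h at room temperature; 460/530 nm emission ratio fitted upward versus DMSO.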

[3] = TOX21_p53_BLA_p3_viability: Viability Assessment in the Tox21 HCT-116 p53 Agonism Beta-lactamase Assay, Phase 3 (AID 2283593)
In short: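 HCT116 cells, 4000/well, dosed 5 h after plating by pin transfer (217-fold dilution from DMSO stock) and incubated 16 h at 37C, 5% CO2. Viability read as ATP luminescence with CellTiter-Glo after 30 min at room temperature.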

[4] = molecular target: Cellular tumor antigen p53 (Homo sapiens) (UniProt P04637); test: TOX21_p53_BLA_p3_ratio: Tox21 HCT-116 p53 Agonism Beta-lactamase Assay, Ratio, Phase 3 (AID 2283596)
In short: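 HCT116 p53-bla cells (4000/well) given compound in DMSO (217-fold dilution) after 5 h, incubated 16 h at 37C. CCF4-AM substrate 2 h at room temperature; 460/530 nm emission ratio, gain fitted against DMSO.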

[5] = TOX21_p53_BLA_p4_viability: Viability Assessment in the Tox21 HCT-116 p53 Agonism Beta-lactamase Assay, Phase 4 (AID 2283597);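 also: hits lower the luminescence signal meaning cytotoxicity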
In short: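 HCT-116 p53-bla cells, 4000/well, dosed after 5 h attachment and incubated 16 h at 37 °C, 5% CO2. Viability from CellTiter-Glo ATP luminescence after 30 min at room temperature, taken after the beta-lactamase read; loss of signal indicates cytotoxicity.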

[6] = molecular target: Cellular tumor antigen p53 (Homo sapiens) (UniProt P04637); test: TOX21_p53_BLA_p5_ratio: Tox21 HCT-116 p53 Agonism Beta-lactamase Assay, Ratio, Phase 5 (AID 2283599)
In short: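 HCT-116 p53-bla cells (4000/well) plated 5 h, dosed with compound (217-fold DMSO dilution) for 16 h at 37 C; CCF4-AM substrate 2 h at room temperature. Activity is the 460/530 nm emission ratio (405 nm excitation), fitted in gain-of-signal direction versus DMSO.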

[7] = TOX21_p53_BLA_p5_viability: Viability Assessment in the Tox21 HCT-116 p53 Agonism Beta-lactamase Assay, Phase 5 (AID 2283600)
In short: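 HCT-116 p53 beta-lactamase reporter cells, 4000/well, were exposed to compound (pin transfer, 217-fold dilution) for 16 hours at 37C. Cellular ATP was read by CellTiter-Glo luminescence after 30 min at room temperature.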

[8] = molecular target: Cellular tumor antigen p53 (Homo sapiens) (UniProt P04637); test: TOX21_p53_BLA_p4_ratio: Tox21 HCT-116 p53 Agonism Beta-lactamase Assay, Ratio, Phase 4 (AID 2283601)
In short: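 HCT-116 p53 beta-lactamase reporter cells (4000/well) preincubated 5 h, then compound (217-fold dilution of DMSO stock) for 16 h at 37C. CCF4-AM substrate added 2 h at room temperature; 460/530 nm emission ratio fitted upward versus DMSO.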

[9] = molecular target: PGR (gene 5241) (UniProt P06401); test: TOX21_PR_BLA_Followup_Agonist_ratio: Tox21 HEK293 Progesterone Receptor (PR) Agonism Beta-lactamase Follow-Up Assay, Ratio (AID 2283933)
Chain of PGR (gene 5241) (P06401 whole entry, looked up): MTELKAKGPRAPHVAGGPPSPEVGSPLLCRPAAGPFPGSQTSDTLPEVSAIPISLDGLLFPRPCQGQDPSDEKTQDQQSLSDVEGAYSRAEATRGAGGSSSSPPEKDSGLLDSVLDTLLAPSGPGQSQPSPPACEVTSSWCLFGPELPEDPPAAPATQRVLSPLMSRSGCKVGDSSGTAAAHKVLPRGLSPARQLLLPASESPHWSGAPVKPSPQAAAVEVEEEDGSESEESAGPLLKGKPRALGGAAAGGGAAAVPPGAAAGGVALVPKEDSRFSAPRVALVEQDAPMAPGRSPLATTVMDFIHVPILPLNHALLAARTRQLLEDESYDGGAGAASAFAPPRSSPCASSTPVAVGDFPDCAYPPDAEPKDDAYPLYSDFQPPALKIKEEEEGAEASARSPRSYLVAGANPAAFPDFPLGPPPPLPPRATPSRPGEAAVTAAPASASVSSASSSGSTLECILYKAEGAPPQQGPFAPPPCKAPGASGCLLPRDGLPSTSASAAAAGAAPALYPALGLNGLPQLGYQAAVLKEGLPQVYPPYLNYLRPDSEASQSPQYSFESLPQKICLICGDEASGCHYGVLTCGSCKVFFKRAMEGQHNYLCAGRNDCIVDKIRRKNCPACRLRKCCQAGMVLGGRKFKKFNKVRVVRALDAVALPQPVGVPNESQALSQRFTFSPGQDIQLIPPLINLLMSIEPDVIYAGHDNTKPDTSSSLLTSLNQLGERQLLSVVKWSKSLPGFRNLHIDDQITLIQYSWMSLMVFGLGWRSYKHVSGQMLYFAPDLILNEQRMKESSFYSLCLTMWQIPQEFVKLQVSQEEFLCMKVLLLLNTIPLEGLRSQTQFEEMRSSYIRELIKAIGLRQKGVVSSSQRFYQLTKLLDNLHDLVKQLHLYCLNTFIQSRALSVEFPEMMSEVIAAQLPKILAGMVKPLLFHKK
In short: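 PR-UAS-bla HEK293T cells in medium with 2% charcoal-stripped FBS were dosed after 6 h plating and incubated 16 h at 37C. LiveBLAzer FRET substrate was added for 2 h at room temperature. Cleaved/uncleaved substrate ratio fitted against DMSO; CellTiter-Glo viability run in the same wells.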

[10] = molecular target: PGR (gene 5241) (UniProt P06401); test: TOX21_PR_BLA_Followup_Antagonist_ratio: Tox21 HEK293 Progesterone Receptor (PR) Antagonism Beta-lactamase Follow-Up Assay, Ratio (AID 2283934)
In short: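 PR-UAS-bla HEK293T cells, 3,000/well in 2% charcoal-stripped FBS, given compound plus 1nM R5020 agonist for 16 hr at 37C. Beta-lactamase FRET substrate 2 hours, ratio cleaved/uncleaved fluorescence; viability by CellTiter-Glo in same wells.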

[11] = TOX21_PR_BLA_Followup_Agonist_viability: Viability Assessment in the Tox21 HEK293 Progesterone Receptor (PR) Agonism Beta-lactamase Follow-Up Assay (AID 2283935);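 also: signal loss means lower viability so actives are cytotoxic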
In short: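 PR-UAS-bla HEK293T cells in 2% charcoal-stripped FBS medium, plated 6 hr before compound addition, exposed 16 hr at 37C. Viability read by CellTiter-Glo ATP luminescence after 30 min at room temperature, in the same wells as the beta-lactamase readout.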

[12] = TOX21_PR_BLA_Followup_Antagonist_viability: Viability Assessment in the Tox21 HEK293 Progesterone Receptor (PR) Antagonism Beta-lactamase Follow-Up Assay (AID 2283936);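 also: hits lower the luminescence signal meaning cytotoxicity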
In short: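 PR-UAS-bla HEK293T cells (3,000/well, 2% charcoal-stripped FBS) given compound plus R5020 agonist, 16 h at 37C. CellTiter-Glo added after bla read, 30 min at room temperature; luminescence loss indicates cytotoxicity.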

[13] = molecular target: PGR (gene 5241) (UniProt P06401); test: TOX21_PR_LUC_Followup_Agonist: Tox21 HEK293 Progesterone Receptor (PR) Agonism Luciferase Follow-Up Assay (AID 2283937; active = hit-call score of the fitted dose curve at least 0.9, where 1 is the maximum; inactive = score below 0.9)
In short: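 HEK293-PR-A-luc cells, conditioned 5 days in 10% charcoal-stripped FBS medium, seeded 3,000/well for 5 h, then compound-treated 16 h at 37C. ONE-Glo luminescence read after 30 min at room temperature; gain of signal versus DMSO.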

[14] = molecular target: PGR (gene 5241) (UniProt P06401); test: TOX21_PR_LUC_Followup_Antagonist: Tox21 HEK293 Progesterone Receptor (PR) Antagonism Luciferase Follow-Up Assay (AID 2283938);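 also: curve fitted upward as signal gain over DMSO baseline despite antagonist label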
In short: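 HEK293-PR-A-luc cells, 3,000/well, preincubated 5 h at 37C before compound addition in DMSO; 16 h compound exposure at 37C. ONE-Glo luciferase luminescence read after 30 min at room temperature, fitted relative to DMSO baseline.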

[15] = TOX21_PR_LUC_Followup_Antagonist_viability: Viability Assessment in the Tox21 HEK293 Progesterone Receptor (PR) Antagonism Luciferase Follow-Up Assay (AID 2283940)
In short: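 HEK293-PR-A-luc cells kept in charcoal-stripped FBS medium were plated 5 h before compound addition, then exposed 16 h at 37C; viability read as cellular ATP by luciferase luminescence, loss of signal indicating cytotoxicity.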

[16] = TOX21_PR_LUC_Followup_Agonist_viability: Viability Assessment in the Tox21 HEK293 Progesterone Receptor (PR) Agonism Luciferase Follow-Up Assay (AID 2283941);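 also: loss of signal means cytotoxicity so actives lower viability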
In short: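 HEK293-PR-A-luc cells, kept in 10% charcoal-stripped FBS medium, were treated with compounds for 16 h at 37C. Viability read as cellular ATP by luciferase-coupled luminescence; loss of signal indicates cytotoxicity.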

## Oc1ccc(Cl)cc1Sc1cc(Cl)ccc1O
[1]
  AC50: 31.3 µM (active) and 23 µM (active)
[2]
  AC50: 31.8 µM (active) and 8.26 µM (active)
[3]
  AC50: 46 µM (active) and 23 µM (active)
[4]
  AC50: 46 µM (active) and 21.2 µM (active)
[5]
  AC50: 53.9 µM (active) and 15.2 µM (active)
[6]
  AC50: 72.3 µM (active) and 32.1 µM (active)
[7]
  AC50: 70.2 µM (active) and 23 µM (active)
[8]
  AC50: 65 µM (active) and 28.6 µM (active)

## CC(C)C[C@H](NC(=O)[C@H](CCc1ccccc1)NC(=O)CN1CCOCC1)C(=O)N[C@@H](Cc1ccccc1)C(=O)N[C@@H](CC(C)C)C(=O)[C@@]1(C)CO1
[1]
  AC50: 757 nM (active)
[2]
  AC50: 108 nM (active)
[3]
  AC50: 1.09 µM (active)
[4]
  AC50: 121 nM (active)
[5]
  AC50: 759 nM (active)
[6]
  AC50: 203 nM (active)
[7]
  AC50: 1 µM (active)
[8]
  AC50: 109 nM (active)
[9]
  outcome: inactive
[10]
  AC50: 15.9 µM (active)
[11]
  outcome: inactive
[12]
  outcome: inactive
[13]
  outcome: inactive
[14]
  AC50: 8.16 µM (active)
[15]
  outcome: inactive

## CC(C)C[C@H](NC(=O)CNC(=O)[C@H](Cc1ccc(O)cc1)NC(=O)[C@H](CO)NC(=O)[C@H](Cc1c[nH]c2ccccc12)NC(=O)[C@H](Cc1cnc[nH]1)NC(=O)[C@@H]1CCC(=O)N1)C(=O)N[C@@H](CCCN=C(N)N)C(=O)N1CCC[C@H]1C(=O)NCC(N)=O (stereo in doubt)
[1]
  outcome: inactive
[2]
  outcome: inactive
[3]
  outcome: inactive
[4]
  outcome: inactive
[5]
  outcome: inactive
[6]
  outcome: inactive
[7]
  outcome: inactive
[8]
  outcome: inactive

## O=C(O)c1cc(-c2ccccc2)nc2ccccc12
[1]
  outcome: inactive
[2]
  outcome: inactive
[3]
  outcome: inactive
[4]
  outcome: inactive
[5]
  outcome: inactive
[6]
  outcome: inactive
[7]
  outcome: inactive
[8]
  outcome: inactive

## COc1cc(C(=O)NS(=O)(=O)c2ccccc2C)ccc1Cc1cn(C)c2ccc(NC(=O)OC3CCCC3)cc12
[1]
  AC50: 14200 nM (active)
[2]
  AC50: 7010 nM (active)
[3]
  AC50: 7.45 µM (active)
[4]
  AC50: 8200 nM (active)
[5]
  AC50: 8180 nM (active)
[6]
  AC50: 12900 nM (active)
[7]
  AC50: 10.1 µM (active)
[8]
  AC50: 9980 nM (active)

## O=C1c2cccc(O)c2C(=O)c2c(O)cccc21
[1]
  outcome: inactive
[2]
  outcome: inactive
[3]
  outcome: inactive
[4]
  outcome: inactive
[5]
  outcome: inactive
[6]
  outcome: inactive
[7]
  outcome: inactive
[8]
  outcome: inactive

## COC(=O)C1=C(C)NC(C)=C(C(=O)OCCN2CCN(C(c3ccccc3)c3ccccc3)CC2)C1c1cccc([N+](=O)[O-])c1 (stereo not given)
[1]
  outcome: inactive
[2]
  outcome: inactive
[3]
  outcome: inactive
[4]
  outcome: inactive
[5]
  outcome: inactive
[6]
  outcome: inactive
[7]
  outcome: inactive
[8]
  outcome: inactive
[9]
  outcome: inactive
[10]
  outcome: inactive
[11]
  outcome: inactive
[12]
  outcome: inactive
[13]
  outcome: inactive
[14]
  AC50: 23 µM (active)
[15]
  outcome: inactive
[16]
  outcome: inactive

## Cc1ccc(/C=N/n2c(-c3ccccc3)csc2=S)cc1
[1]
  outcome: inactive
[2]
  outcome: inactive
[3]
  outcome: inactive
[4]
  outcome: inactive
[5]
  outcome: inactive
[6]
  outcome: inactive
[7]
  outcome: inactive
[8]
  outcome: inactive
[10]
  AC50: 23 µM (active)
[11]
  outcome: inactive
[12]
  outcome: inactive
[14]
  outcome: inactive
[15]
  outcome: inactive
[16]
  outcome: inactive

## C=C1C(CCl)(CCl)C2(Cl)C(Cl)C(Cl)C1(Cl)C2(Cl)Cl (stereo not given)
[1]
  AC50: 50.6 µM (active) and 13.5 µM (active)
[2]
  AC50: 76.7 µM (active) and 35.7 µM (active)
[3]
  AC50: 45.6 µM (active) and 12 µM (active)
[4]
  AC50: 86.4 µM (active) and 20.9 µM (active)
[5]
  AC50: 67.2 µM (active) and 17.1 µM (active)
[6]
  AC50: 68.4 µM (active) and 24.1 µM (active)
[7]
  AC50: 45.6 µM (active) and 15.7 µM (active)
[8]
  AC50: 86.6 µM (active) and 36.1 µM (active)
[9]
  outcome: inactive
[10]
  AC50: 23 µM (active)
[11]
  outcome: inactive
[12]
  outcome: inactive
[13]
  AC50: 8.97 µM (active)
[14]
  outcome: inactive
[15]
  outcome: inactive
